Most compounds without a hit are left out; they make up all but 3.1% or so of the library.
YjeE inh: displaces an ADP probe from E. coli YjeE (TsaE) | P0AF67 | purified YjeE enzyme, qHTS inhibition assay | Potency, µM | 71,000 tested, 0.05% active | AID 605
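Fluorescence polarization of a BODIPY Texas Red–ADP probe (2 uM) bound to purified YjeE (10 uM) was read after 15 min room-temperature incubation with compounds. Loss of polarization marks inhibitors; ADP serves as titrated control.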
DNA Pol III inh: inhibitors of bacterial DNA polymerase III holoenzyme. reconstituted DNA polymerase III holoenzyme replication, biochemical. Potency, µM (highest dose often 57.1 µM), without a hit: top-dose activity change, negative = inhibition. 71,000 tested, 0.25% active; further: potency means the concentration at half of the fitted maximal effect; on the % scale 0 is the no-effect control and ±100 the full control effect
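Reconstituted *E. coli* holoenzyme (0.35 nM Pol III, 1 nM beta, 154 nM SSB, 2 nM primase) was preincubated with compound for 15 min at RT. Synthesis on 1.4 nM ssM13Gori ran 35 min, then was stopped with PicoGreen/EDTA and read as dsDNA fluorescence.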
BRCT PPI green: BRCA1 BRCT-phosphoprotein interaction inhibition | P38398 | BRCA1 BRCT-phosphopeptide binding, green fluorescence polarization | Potency, µM (series often up to 76.9 µM), without a hit: top-dose activity change, negative = inhibition, hits mostly inhibitors | 75,000 tested, 0.05% active;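 further: potency means the concentration at half of the fitted maximal effect; plate controls were peptide without protein for full effect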
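Fluorescence polarization: His-tagged BRCT (~35 kDa BRCA1 C-terminus, 250 nM) bound to 100 nM fluorescein-labeled phosphorylated 10-aa BACH1 peptide, pH 7.3 phosphate buffer with DTT and Tween 20. Compounds incubated 12 min at room temperature; inhibition read as lowered polarization.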
BRCT inh red: BRCT-phosphoprotein interaction inhibition (red fluorophore); P38398; BRCT-phosphopeptide binding, red fluorescence polarization; Potency, µM (doses to about 76.9 µM), inactives show at the top dose activity change, negative = inhibition, usual class: inhibitors; 75,000 tested, 0.03% active; AID 892; further: on the % scale 0 is the no-effect control and ±100 the full control effect
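Fluorescence polarization: 100 nM His-tagged BRCA1 BRCT with 100 nM TAMRA-labelled phospho-BACH1 decapeptide, phosphate buffer pH 7.3 with 150 mM NaCl, DTT, 0.01% Tween 20; 12 min RT. Binding inhibition seen as FP decrease.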
Tau fil binding: binders of human tau filaments | recombinant tau filaments, thioflavin S fluorescence, 15 h; filaments grown with octadecylsulfate alongside compound | Potency, µM (titrated, usually from 57.1 µM), for the others: at the highest dose activity change, negative = inhibition | 71,000 tested, 2% active | AID 596;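 further: potency means the concentration at half of the fitted maximal effect; on the % scale 0 is the no-effect control and ±100 the full control effect; actives lower thioflavin S fluorescence by blocking filaments or displacing dye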
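Thioflavine S fluorescence (ex 450, em 510 nm) reports filaments formed from 1 uM human tau plus 30 uM ODS over 15 h at 37 C (10 mM HEPES pH 7.4, 100 mM NaCl, 5 mM DTT); compounds displacing dye or blocking filaments lower signal.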
ALOX15 inhib: 15-hLO (ALOX15) enzyme inhibition. Potency, µM (doses to about 57.1 µM), without a hit: top-dose activity change, negative = inhibition, actives largely listed as inhibitors. purified 15hLO-1, xylenol orange hydroperoxide absorbance. P16050. 74,000 tested, 1.4% active; further: potency means the concentration at half of the fitted maximal effect; on the % scale 0 is the no-effect control and ±100 the full control effect; nearly all actives have a fitted effect of over 55% in size
Target sequence (P16050 whole entry, looked up): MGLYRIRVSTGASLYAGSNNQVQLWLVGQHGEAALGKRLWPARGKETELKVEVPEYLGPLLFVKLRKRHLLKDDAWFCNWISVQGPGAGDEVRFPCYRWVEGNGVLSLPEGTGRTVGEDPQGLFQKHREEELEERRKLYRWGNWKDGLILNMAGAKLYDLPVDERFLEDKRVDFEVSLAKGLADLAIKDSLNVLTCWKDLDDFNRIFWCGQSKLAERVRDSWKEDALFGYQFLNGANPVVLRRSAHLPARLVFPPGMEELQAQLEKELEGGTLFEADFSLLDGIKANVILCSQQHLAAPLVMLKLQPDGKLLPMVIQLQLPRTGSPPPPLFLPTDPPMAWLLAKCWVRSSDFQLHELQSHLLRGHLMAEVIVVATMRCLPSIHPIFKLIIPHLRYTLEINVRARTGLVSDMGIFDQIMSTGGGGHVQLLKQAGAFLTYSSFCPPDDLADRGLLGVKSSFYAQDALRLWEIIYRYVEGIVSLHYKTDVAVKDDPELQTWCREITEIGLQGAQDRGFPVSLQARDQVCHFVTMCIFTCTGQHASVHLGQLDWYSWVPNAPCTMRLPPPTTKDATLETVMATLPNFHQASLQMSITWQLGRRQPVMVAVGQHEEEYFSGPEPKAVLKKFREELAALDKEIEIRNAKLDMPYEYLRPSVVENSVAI
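Purified human 15hLO-1 (40 nM final) in 25 mM Hepes pH 7.5, 0.01% Triton X-100 was preincubated with compound 15 min at room temperature, then reacted 6 min with 50 uM arachidonic acid; hydroperoxide detected by Fe-XO, 573/405 nm absorbance ratio.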
Starred values were filed as active, the others as inactive; i = inactive; ? = inconclusive; . = not tested or not shown; ! = a repeat was not active; [ ] = remark or other dose. The call rests on the fitted dose curve; in most records, active means well fitted curve in the direction sought with a large enough effect; inconclusive means small, poorly fitted or top-dose-only effect, or another doubt; inactive means no such curve, though single readings can be large; an effect the other way counts as inactive or inconclusive.

SMILES	YjeE inh	DNA Pol III inh	BRCT PPI green	BRCT inh red	Tau fil binding	ALOX15 inhib
Cc1ccc2nsnc2c1S(=O)(=O)Nc1cccc2nsnc12	i	-1.3%	-2.4%	-1.0%	-20.7%	-26.2%
CCOC(=O)c1cnc2c(C#N)c(C)nn2c1C	i	6.3%	-0.2%	-1.4%	-3.6%	9.1%
O=C(CSc1n[nH]c(-c2ccccc2)n1)c1ccc(O)c(O)c1	i	-11.4%	-1.6%	-0.6%	-4.2%	5.01µM*
O=C(C(Cc1ccccc1)n1cccc1)N1CCCCC1 (stereo not drawn)	i	-2.1%	-1.7%	0.5%	-8.1%	11.8%
O=C(O)c1ccccc1OP(=O)(O)O	i	-3.7%[25.6 µM]	0.4%[3.08 µM]	0.1%	5.2%[25.6 µM]	-13.3%
Cc1nn(-c2nc3ccccc3s2)c(C)c1Oc1ccccc1O	i	15.0%	-1.0%	1.4%	127.8%	15.8µM*
CNCC[C@H](Oc1ccccc1C)c1ccccc1	i	-7.3%	-1.8%	-4.1%	-9.5%	?
Nc1ccc(S(N)(=O)=O)cc1	i	-3.8%	-2.4%	0.4%	1.7%	1.3%
FC(F)C(F)(F)C1=CC(c2ccccc2)=NCCN1	i	2.8%	-3.4%	-0.1%	12.6µM*	9.7%
COc1cccc(Cn2c(=O)cnc3cnc(Oc4cccc(Cl)c4)nc32)c1	i	-14.1%	-1.1%	0.3%	?	-13.9%
C=CCN1C(=CCO)[C@H]2C[C@H]3[C@@H]1CC[C@@]31c3ccccc3N3C=C4[C@@H]5N(/C=C/2[C@H]31)c1ccccc1[C@]51CC[C@H]2[C@H]1C[C@@H]4/C(=C/CO)N2CC=C	i	-3.0%[25.6 µM]	-0.6%[34.4 µM]	-2.0%[34.4 µM]	52.0%[25.6 µM]	3.9%[25.6 µM]
COc1ccc(C2C3=C(CC(C)(C)CC3=O)Oc3ncn(Cc4ccco4)c(=N)c32)cc1 (stereo not drawn)	i	-12.4%	3.9%	0.6%	15.8µM*	-7.3%
CCc1cccc2c3c([nH]c12)[C@@](CC)(CC(=O)O)OCC3	i	1.2%[25.6 µM]	-1.3%[34.4 µM]	-0.5%[34.4 µM]	6.9%[25.6 µM]	9.2%[25.6 µM]
COc1ccc(C(=O)N2CCC3(CC2)CN(Cc2ccc(C#N)cc2)C3)cc1	i	1.2%	-4.3%	1.1%	0.7%	8.7%
CCCn1c(=N)c(C(=O)NCc2ccc3c(c2)OCO3)cc2c(=O)n3cccc(C)c3nc21	i	-20.5%	0.9%	1.3%	1.58µM*	-13.3%
COc1ccc(NS(=O)(=O)c2ccc(I)cc2)cc1N1CCN(C)CC1	i	-3.6%	2.6%	0.6%	39.8µM*	?
C=CCN1CCc2c(cc(O)c(O)c2Cl)[C@H](c2ccccc2)C1	i	-6.4%	-1.5%	1.8%	-9.6%	?
Nc1ccc(O)c(C(=O)O)c1	i	15.8µM*!	-2.9%	?	-12.1%	?
COc1ccc(C(c2nnnn2Cc2ccc(F)cc2)N2CCN(c3ccccc3)CC2)cc1 (stereo not drawn)	i	-4.9%	0.3%	-0.5%	-2.2%	-5.1%
Cc1ccccc1OC1C=CC(C#Cc2ccc(Br)cc2)OC1CO (stereo not drawn)	.	.	-0.3%[15.4 µM]	0.7%[15.4 µM]	.	-12.3%[11.4 µM]
Nc1ccc(C2CCCc3nonc32)c2nonc12 (stereo not drawn)	i	0.9%	7.5%	0.1%	25.1µM*	7.94µM*
c1cncc(CNc2cc(-c3ccoc3)ncn2)c1	i	-17.4%	-8.9%	-3.3%	104.8%	25.1µM*
O=C1c2ccccc2C(=O)C12Cc1ccccc1N1CCN(c3ccccc3)CC12 (stereo not drawn)	i	0.5%	-0.1%	-0.2%	10µM*	4.8%
O=C(O)c1cc(NCc2ccccc2C(F)(F)F)ccc1N1CCOCC1	i	-1.1%	-0.4%	0.9%	-3.1%	15.7%
Cc1ccc(-c2cc(C(F)F)n3ncc(C(=O)N4CCN5CCCC5C4)c3n2)cc1 (stereo not drawn)	i	-2.0%	-2.1%	0.9%	25.1µM*	-6.3%
Nc1c(S(=O)(=O)O)cc(Nc2ccc(Nc3nc(Cl)nc(Nc4ccc(S(=O)(=O)O)cc4)n3)c(S(=O)(=O)O)c2)c2c1C(=O)c1ccccc1C2=O	50.1µM*	39.8µM*	?	4.4%	-19.7%	?
Cc1ccc(NC(=O)C2CCN(S(=O)(=O)c3cccc4nonc34)CC2)nc1	i	8.5%	-0.3%	0.8%	-19.5%	-0.6%
CCCCOC(=O)c1ccc(NC(=O)c2cnccn2)cc1	i	-0.9%	-0.2%	-0.1%	25.1µM*	-0.8%

Source: PubChem BioAssay (National Center for Advancing Translational Sciences (NCATS))
